Laboratory results as given in PubChem BioAssay AID504408 (Broad Institute, 2011).
Out of some 300,000 compounds screened, about 5,200 (1.7%) were called active. Shown is part of a subset that was picked to be rich in actives. A number with no mark means an inactive call.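 How the source made its calls: active means mean replicate activation of at least 50% with a set share of replicates each reaching 50%; inconclusive means only one of those two conditions met; inactive means mean below 50% and too few replicates reaching it.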

Experiment: HSF-1 activators, primary screen, NIH3T3-HGL cells, MG132 stress, luminescence, single point (AID 504408);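 further: 0% = median of the neutral control wells and 100% = twice that signal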
Settings: NIH3T3-HGL HSF-1 luciferase reporter, MG132, 8 h; at 9 µM; hits give high values; 100% = twice DMSO control signal
`COc1ccc(-c2nnc3ccc(SCc4ccccc4)nn23)cc1` showed an activation of 16%. For `CSc1nc(-c2ccccc2)nc(C(Cl)Cl)n1`, the activation was 84.8% (active). With `O=[N+]([O-])c1cccc(C=NN=Cc2ccccc2O)c1` the activation was -25.2%. With `FC(F)(F)c1ccc2c3n(nc2c1)CCN=C3c1ccc(Cl)cc1` the activation was -14.8%. In the case of `O=C(NCc1ccncc1)c1ccc(NS(=O)(=O)c2cccc([N+](=O)[O-])c2)cc1`, the activation is reported as 5.25%. `CCOc1ccc(S(=O)(=O)NCCC(=O)N2CCCCCCC2)cc1` gave an activation of 4.97%. `CCc1noc(C)c1C(=O)NNC(=O)c1ccc(F)cc1` gave an activation of 7.94%. `CC(C)N(Cc1nnc(-c2ccc(Cl)cc2)o1)C(=O)C1=COCCO1` gave an activation of -12.7%. Work on `CC(Oc1ccc(F)cc1)C(=O)Nc1cc(S(=O)(=O)N2CCOCC2)ccc1N1CCN(C)CC1` (stereo not drawn) yielded an activation of -1.39%. For `CNc1nc(Nc2ccc(C)c(Cl)c2)nc(N)c1[N+](=O)[O-]`, the activation was 76.4% (active). In the case of `CCOc1ccc(S(=O)(=O)Nc2cccc(C(=O)NCC3(N4CCCCC4)CCCCC3)c2)cc1`, the activation is reported as -4.45%. For `CC(=O)c1ccc(NC(=O)C2CCCN2S(=O)(=O)c2cccs2)cc1` (stereo not drawn), the activation was -4.67%. With `CCN(Cc1ccccc1)S(=O)(=O)c1cc2c3c(c1)CCN3C(=O)CC2` the activation was 23.7%. `CCOc1ccc(NC(=O)CN(C)C(=O)c2c(C)noc2C)cc1OCC` showed an activation of 8.14%. `COc1ccc(N2CCN(C(=O)CCNC(=O)c3ccc(Br)cc3)CC2)cc1` gave an activation of 6.12%. In the case of `Cc1ccc(-c2nc3ccccc3[nH]2)cc1N`, the activation is reported as 36.7%. In the case of `Cn1cccc1C(=O)OCC(=O)c1ccc(Br)s1`, the activation is reported as -97.9%. Work on `CCOC(=O)N1CCN(Cc2nc3cc(NC(C)=O)ccc3n2C)CC1` yielded an activation of -12.5%. For `CCCCn1c(N)c(N(CC(C)C)C(=O)c2cccc(S(=O)(=O)N3CCN(C(C)=O)CC3)c2)c(=O)[nH]c1=O`, the activation was -4.85%. `Cc1ccc(S(=O)(=O)c2nnn3c2nc(N2CCN(c4ccccn4)CC2)c2ccccc23)cc1` showed an activation of 30.6%. In the case of `COc1ccc(C(C(=O)NCC2CCCO2)N(C(=O)Cn2nnc3ccccc32)c2ccc(NC(C)=O)cc2)cc1OC` (stereo not drawn), the activation is reported as 84% (active). In the case of `Cc1nn2cc(-c3ccc(Cl)cc3)cnc2c1Br`, the activation is reported as 58.7% (active). `CCC(C)N(C(=O)CSc1ncnc2c1cnn2-c1ccccc1)C1CCS(=O)(=O)C1` (stereo not drawn) gave an activation of -5.54%. For `O=C(Nc1cccc2c1CCCC2)c1ccc(F)cc1`, the activation was -3.19%. `COc1ccccc1OCCCCCCN1CCN(C)CC1` showed an activation of -3.8%. With `CCC(=O)c1ccc(OCC(=O)OCC(=O)NC2CCCCCC2)cc1` the activation was -11.2%. Molecule `O=C(CNC(=O)C12CC3CC(CC(C3)C1)C2)OCC(=O)N1CCCCC1` has an activation of 10.8%. For `Cn1cnnc1SCc1nnc(-c2ccccc2Br)o1`, the activation was 1.6%. Work on `Cc1cc(C)cc(N(CC(=O)NCCSCc2ccco2)S(C)(=O)=O)c1` yielded an activation of 9.37%. Work on `O=C(Nc1cccnc1Cl)c1cc(-c2ccccc2O)on1` yielded an activation of 11.3%. With `Cc1cccc(C2C3=C(CCCC3=O)N=C3c4ccccc4C(=O)C32)c1` (stereo not drawn) the activation was 78.2% (active). In the case of `COc1ccc(S(=O)(=O)Nc2ccc3oc(C)c(C(C)=O)c3c2)cc1`, the activation is reported as -13%. For `CCCn1c(SCC(=O)c2ccc3c(c2)OCCO3)nnc1C(C)C`, the activation was 62.4% (active). In the case of `COc1ccc(C2CC(c3ccccc3)=NN2C(=O)c2ccc(Cl)c([N+](=O)[O-])c2)cc1` (stereo not drawn), the activation is reported as 73.2% (active). In the case of `COc1ccc(-c2cc(C(F)(F)F)nc(S(C)(=O)=O)n2)cc1OC`, the activation is reported as 236% (active). `O=C(/C=C/c1ccc(Cl)cc1)Nc1ccc(Br)cn1` showed an activation of 6.81%. With `Cc1ccc2nc(-c3ccc(Br)cc3)cn2c1` the activation was -34.2%. `O=C(Nc1ccccc1)c1ccc2c(c1)OCCCO2` showed an activation of 12.7%. In the case of `O=C(Nc1ccc(Cl)cn1)Nc1cccs1`, the activation is reported as 69.7% (active). Work on `CCc1noc(C)c1C(=O)Nc1nc(-c2ccccc2)cs1` yielded an activation of 6.16%. For `Cc1cccc(C(=O)NCc2nnc(SC(C)C(=O)Nc3nnc(C)s3)n2C)c1` (stereo not drawn), the activation was -1.45%. With `Cc1ccc(S(=O)(=O)N(C)C)cc1NC(=O)COC(=O)/C=C/c1cccs1` the activation was -10.8%. `Nc1cc(N)nc(SCc2ccc(Cl)cc2)n1` showed an activation of -15.7%.
